± gives the standard deviation.
Experiments:
Conditions in all cases: modulator concentration 10 µM
[1] = test system: RAW-Dual (murine macrophage reporter line); assay: NF-kB reporter (SEAP) activity fold change vs agonist alone; higher = enhanced NF-kB activity
Method in brief: (§1)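 Compound reached 10 μM final in each well by pin transfer, onto RAW-Dual murine macrophage reporter cells seeded at 50 000 per well in 384-well plates. After 1 hour at 37 °C, the cells were stimulated overnight with a PRR agonist. SEAP in the supernatant was read with QUANTI-Blue at 620 nm absorbance for NF-κB, and Lucia luciferase was read with QUANTI-Luc luminescence for IRF. Each signal was turned into fold change against the mean agonist-only control on the same plate, and two replicate plates were averaged with propagated errors.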

[2] = test system: RAW-Dual (murine macrophage reporter line); assay: IRF reporter (Lucia luciferase) activity fold change vs agonist alone; higher = enhanced IRF activity
Method in brief: as §1

[3] = test system: RAW-Dual (murine macrophage reporter line); assay: viability score (confluency relative to resting cells, overnight) (fraction); higher = more viable, active = viable (0.7 or more)
Method in brief: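 Two confluency masks, generated with IncuCyte software over all imaged wells, were applied to IncuCyte images of RAW-Dual macrophages. The cells, in 384-well plates, had been exposed overnight to 10 μM final compound. The viability score is confluency as a fraction of resting cells, and a compound met the cutoff only with both masks above 70% of resting cells.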

[4] = agonist: CpG ODN 1826 0.5 ug/mL

Structure (SMILES) | NF-kB reporter [1, 4] | NF-kB reporter ([1]; agonist: LPS 0.1 ug/mL) | NF-kB reporter ([1]; agonist: MPLA […]) | IRF reporter ([2]; agonist: 3'3'-cGAMP 10 ug/mL) | IRF reporter ([2]; agonist: LPS 0.1 ug/mL) | IRF reporter ([2]; agonist: MPLA […]) | viability score [3]
Cl.Cl.OCCN1CCN(CC/C=C2/c3ccccc3Sc3ccc(C(F)(F)F)cc32)CC1 | 1.01 ± 0.046 | 1.03 ± 0.13 | 1.04 ± 0.1 | 0.959 ± 0.058 | 1.13 ± 0.23 | 1.22 ± 0.28 | 1.02 (active)
Cc1cccc(N(CC(=O)Nc2ccc3c(c2)OCO3)S(C)(=O)=O)c1 | 0.716 ± 0.06 | 0.934 ± 0.068 | 1 ± 0.098 | 0.784 ± 0.04 | 1.19 ± 0.071 | 1.22 ± 0.13 | 1.02 (active)
CC(C)Oc1ccc(Br)cc1C=C(C#N)c1nn(CCO)c(N)c1C#N | 1.33 ± 0.11 | 1.16 ± 0.066 | 1.11 ± 0.077 | 0.91 ± 0.027 | 1.2 ± 0.22 | 1.03 ± 0.18 | 1.01 (active)
COc1ccc(-c2cc(CNC(=O)c3c(F)cccc3F)no2)cc1 | 0.713 ± 0.041 | 0.742 ± 0.11 | 0.744 ± 0.042 | 0.878 ± 0.081 | 1.4 ± 0.22 | 1.72 ± 0.45 | 0.947 (active)
COc1cccc(O)c1O | 1.72 ± 0.1 | 0.627 ± 0.083 | 0.321 ± 0.013 | 0.479 ± 0.022 | 0.422 ± 0.03 | 0.0889 ± 0.013 | 0.935 (active)
COc1ccc(Cl)cc1C(=O)Nc1ccc(NC(=O)c2ccccc2)cc1 | 0.907 ± 0.079 | 1.12 ± 0.11 | 0.949 ± 0.057 | 0.937 ± 0.023 | 1.34 ± 0.2 | 1.09 ± 0.25 | 1.02 (active)
NS(=O)(=O)c1ccc(C(=O)O)cc1 | 0.892 ± 0.066 | 0.94 ± 0.096 | 1.06 ± 0.096 | 1.01 ± 0.054 | 1.01 ± 0.18 | 1 ± 0.31 | 0.994 (active)
CN1C(=O)C(=Cc2cccc3ccccc23)SC1=S | 0.909 ± 0.21 | 1.04 ± 0.088 | 0.949 ± 0.073 | 0.939 ± 0.024 | 1.26 ± 0.22 | 1.33 ± 0.15 | 0.998 (active)
O=[N+]([O-])c1ccc(N2CCOCC2)c(-c2nnn[nH]2)c1 | 0.98 ± 0.25 | 1.05 ± 0.11 | 0.918 ± 0.085 | 0.938 ± 0.045 | 1.11 ± 0.14 | 1.29 ± 0.17 | 0.996 (active)
CC1(C)OC(=O)C(=Cc2ccc(I)o2)C(=O)O1 | 0.595 ± 0.069 | 1.01 ± 0.069 | 0.887 ± 0.17 | 0.589 ± 0.049 | 1.02 ± 0.18 | 0.877 ± 0.26 | 1.01 (active)
COc1cc(C2CC3CC2C(C)C3(C)C)ccc1O (stereo not given) | 0.638 ± 0.098 | 0.716 ± 0.052 | 0.773 ± 0.078 | 0.926 ± 0.031 | 1.01 ± 0.14 | 1.34 ± 0.22 | 1.01 (active)
CS(=O)(=O)N(Cc1ccccc1)c1ccc(C(=O)NCCSCc2ccc(Cl)cc2)cc1 | 0.924 ± 0.099 | 0.976 ± 0.062 | 1.01 ± 0.097 | 1.01 ± 0.028 | 1.54 ± 0.25 | 1.13 ± 0.14 | 1.01 (active)
CCCc1cc(=O)oc2cc(OCC(=O)OC)c(Cl)cc12 | 1.1 ± 0.09 | 0.967 ± 0.13 | 1.03 ± 0.041 | 0.96 ± 0.13 | 1.04 ± 0.1 | 1.09 ± 0.18 | 0.998 (active)
Cc1cc(NC2CCCC2)nc2ccccc12 | 0.798 ± 0.21 | 1.48 ± 0.12 | 1.91 ± 0.27 | 1.12 ± 0.068 | 1.88 ± 0.28 | 2.72 ± 0.43 | 0.608 (inactive)
CC(C)(C)NCC(O)COc1cccc2c1CCC(=O)N2.Cl (stereo not given) | 1.14 ± 0.17 | 1.12 ± 0.25 | 1.03 ± 0.12 | 0.941 ± 0.037 | 1.33 ± 0.26 | 1.03 ± 0.19 | 0.995 (active)
O=C(O[C@@H]1C[C@@H]2C[C@@H]3C[C@H](C1)N2CC3=O)c1c[nH]c2ccccc12 [Prestw-1510] | 0.575 ± 0.048 | 0.718 ± 0.056 | 0.697 ± 0.043 | 0.931 ± 0.04 | 0.958 ± 0.055 | 0.958 ± 0.18 | 1 (active)
Ic1ccc(OCCCOc2ncnc3ccccc23)cc1 | 0.781 ± 0.069 | 0.931 ± 0.045 | 1.14 ± 0.12 | 0.963 ± 0.05 | 1.39 ± 0.095 | 1.6 ± 0.2 | 1.02 (active)
Cl.NCCCC(N)(C(=O)O)C(F)F.O (stereo not given) | 1.06 ± 0.25 | 1.09 ± 0.065 | 1.2 ± 0.18 | 0.922 ± 0.035 | 1.3 ± 0.15 | 1.19 ± 0.15 | 0.994 (active)
O=C(CC1CC1)N1CCN(c2cc(C(F)(F)F)ncn2)CC1 | 0.929 ± 0.04 | 0.963 ± 0.081 | 1.29 ± 0.13 | 1.04 ± 0.091 | 1.04 ± 0.18 | 1.01 ± 0.43 | 1.01 (active)
c1ccc(-n2nnnc2SCc2ccc3c(c2)OCO3)cc1 | 1.1 ± 0.096 | 1.22 ± 0.14 | 1.46 ± 0.096 | 0.785 ± 0.029 | 0.988 ± 0.11 | 1.13 ± 0.25 | 0.998 (active)
CC=CCn1c(=O)c2c(nc3n2CC(C(C)(C)C)=NN3)n(C)c1=O | 1.02 ± 0.092 | 1.09 ± 0.1 | 1.08 ± 0.11 | 1 ± 0.026 | 1.28 ± 0.2 | 0.943 ± 0.099 | 0.96 (active)
Clc1ccccc1C=NNc1nc(-c2ccccc2)cc(-c2ccccc2)n1 | 1.15 ± 0.11 | 1.1 ± 0.073 | 1.79 ± 0.07 | 1.2 ± 0.23 | 1.04 ± 0.065 | 1.65 ± 0.29 | 1 (active)
CC1=CC(=NS(=O)(=O)c2ccc(C)cc2)C=C(Cl)C1=O | 0.635 ± 0.068 | 0.706 ± 0.038 | 0.68 ± 0.062 | 0.451 ± 0.02 | 0.611 ± 0.04 | 0.428 ± 0.038 | 0.89 (active)
O=C1CSC(=S)N1c1ccc(Cl)cc1 | 0.606 ± 0.049 | 0.665 ± 0.077 | 0.854 ± 0.059 | 0.389 ± 0.059 | 0.673 ± 0.03 | 0.869 ± 0.11 | 0.988 (active)
COc1ccc2nc(NCCCn3ccnc3)sc2c1 | 0.921 ± 0.07 | 1.02 ± 0.11 | 1.04 ± 0.1 | 0.836 ± 0.034 | 1.15 ± 0.14 | 1.25 ± 0.2 | 0.985 (active)

From the supplement of paper PMC10646978
